From PubChem
An excerpt weighted towards active compounds, which were near 12% of everything screened.
L3MBTL1 block: L3MBTL1 (human) inhibition. actives 0.66% (n = 230,000). Potency, µM (doses to about 57.1 µM), without a hit: at the highest dose activity, negative = inhibition, most hits filed as inhibitors. AlphaScreen L3MBTL1–H3K9me1 peptide binding; also: % is scaled to controls: 0 for no effect and ±100 for the full control effect; nearly all actives have a fitted effect of over 60% in size
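First, the protein-peptide complex forms for 30 min at room temperature (L3MBTL1 50 nM, biotinylated H3K9me1 peptide 75 nM). Next, compounds are pin-transferred and incubated 30 min. Finally, AlphaScreen beads are added and read after 30 min.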
G9a block: blocks human histone lysine methyltransferase G9a. Q96KQ7. G9a H3K9 monomethylation, AlphaScreen, 2 h. Potency, µM (top dose mostly 102 µM), inactives show top-dose activity, negative = inhibition, actives largely listed as inhibitors. actives 8.8% (n = 350,000). AID 504332; also: % is scaled to controls: 0 for no effect and ±100 for the full control effect; nearly all actives have a fitted effect of over 75% in size
Target sequence (Q96KQ7 913-1193 limits assumed): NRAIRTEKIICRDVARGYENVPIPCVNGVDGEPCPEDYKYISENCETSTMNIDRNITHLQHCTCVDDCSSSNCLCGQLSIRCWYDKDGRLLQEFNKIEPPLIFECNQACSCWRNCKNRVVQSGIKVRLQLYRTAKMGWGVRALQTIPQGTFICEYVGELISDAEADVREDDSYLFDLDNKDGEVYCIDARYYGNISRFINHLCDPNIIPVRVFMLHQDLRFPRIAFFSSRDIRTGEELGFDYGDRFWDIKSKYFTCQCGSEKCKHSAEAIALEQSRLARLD
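G9a (20 nM) preincubated 15 min RT with compounds, then 500 nM biotinylated H3K9 peptide and 20 uM SAM added; 2 h RT reaction. Monomethyl-H3K9 product detected by AlphaScreen with anti-H3K9me1 antibody, streptavidin donor and anti-rabbit IgG acceptor beads.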
BAZ2B inh: blocks human BAZ2B | Potency, µM (highest dose often 114 µM), inactives show at the highest dose activity change, negative = inhibition, actives largely listed as inhibitors | AlphaScreen BAZ2B-H3K14Ac peptide displacement | actives 4.4% (n = 360,000) | AID 504333; also: % is scaled to controls: 0 for no effect and ±100 for the full control effect; nearly all actives have a fitted effect of over 60% in size
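BAZ2B 50 nM plus b-H3(5-23)K14Ac 50 nM, PBS pH 7.4/0.01% Tween-20, 30 min RT; compound added (max 110 uM), 30 min RT; streptavidin donor/Ni-chelate acceptor beads 10 ug/mL final, 20 min dark; AlphaScreen read.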
HP1b binding inh: blocks HP1-beta chromodomain binding to methylated histone tails; Potency, µM (titrated, usually from 114 µM), without a hit: at the top dose activity change, negative = inhibition, actives largely listed as inhibitors; AlphaScreen HP1-beta / biotin-H3K9me3 peptide binding; AID 540317; actives 0.56% (n = 390,000); P83916; also: nearly all actives have a fitted effect of over 70% in size
Target sequence (P83916 whole entry, looked up): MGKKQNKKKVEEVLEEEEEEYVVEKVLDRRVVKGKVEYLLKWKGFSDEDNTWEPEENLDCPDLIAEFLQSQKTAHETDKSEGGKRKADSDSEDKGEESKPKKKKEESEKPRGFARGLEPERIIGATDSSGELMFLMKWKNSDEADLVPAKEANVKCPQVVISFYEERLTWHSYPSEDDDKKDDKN
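Compound inhibition of the preformed complex between 50 nM HP1-beta and 50 nM biotinylated H3K9me3 peptide was read by AlphaScreen. Buffer was PBS pH 7.4 with 0.01% Tween-20. Incubations ran 30 min at room temperature, with 10 ug/mL donor/acceptor beads.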
Sfp PPTase inh: inhibitors of Bacillus subtilis Sfp phosphopantetheinyl transferase. Potency, µM, inactives show largest response in the series, negative = inhibition, usual class: inhibitors. actives 3.5% (n = 310,000). Biochemical Sfp PPTase activity, qHTS. Q9F4F7;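 also: the enzyme is Sfp with the accession as filed and its product quenches rhodamine fluorescence; 0% = enzyme reaction without inhibitor and -100% = no enzyme wells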
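Sfp 15 nM + cpd, 15 min RT; start w/ rhodamine-CoA 5 uM, BHQ-2-YbbR 12.5 uM (final); 50 mM Hepes pH 7.6, 10 mM MgCl2, 0.01% NP-40, 0.01% BSA; read 525/598 nm at 0 and 30 min.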
JMJD2A Tudor inh: blocks the human JMJD2A Tudor domain. O75164. AlphaScreen JMJD2A-Tudor / H3K4me3 peptide binding. Potency, µM (series often up to 114 µM), inactives show top-dose activity change, negative = inhibition, actives largely listed as inhibitors. actives 4.4% (n = 390,000); also: % is scaled to controls: 0 for no effect and ±100 for the full control effect; nearly all actives have a fitted effect of over 50% in size
Numbers without * were called inactive; ? = inconclusive; . = not tested or not shown; [ ] = remark or other dose. Calls follow the shape of the dose curve; as a rule, active = well fitted curve in the direction sought with a large enough effect; inconclusive = small, poorly fitted or top-dose-only effect, or another doubt; inactive = no such curve, though single readings can be large; an effect the other way counts as inactive or inconclusive. Potency is read from the fitted curve at half-maximal effect.

SMILES | L3MBTL1 block | G9a block | BAZ2B inh | HP1b binding inh | Sfp PPTase inh | JMJD2A Tudor inh
NS(=O)(=O)c1ccc(NC(=O)c2csnn2)cc1 | . | 22µM* | -16% | ? | . | 89µM*
Cc1c(Cl)cccc1NC(=O)C(C)n1c(=O)cc(C)c2c(C)nn(-c3ccccc3)c21 (stereo not drawn) | . | 11%[59 µM] | -7% | 13% | . | -12%
Cc1ccc(-n2nc(C)c3c(C)c(CCC(=O)Nc4ccc(CN5CCCC5)cc4)c(C)nc32)cc1 | . | 50µM* | -26% | 3% | -22% | ?
COc1cc(/C=N/N2CCCCC2)cc(OC)c1O | . | 22µM* | -34% | -5% | 45µM* | -26%
COc1ccc(CC(=O)Nc2sc3c(c2C(=O)Nc2cccc(Cl)c2)CCCCC3)cc1 | . | -1%[59 µM] | -2% | 2% | . | -20%
Nc1nc(C(=O)N2CCOCC2)nn1S(=O)(=O)c1ccc(Cl)cc1 | 3%[11.4 µM] | ? | -7% | 18% | 8% | 14µM*
Cc1cc(C)nc(N/N=C/c2ccc(Cl)cc2)n1 | -5% | 45µM* | 2% | 33% | ? | -5%
CN(C)c1ccc(/C=C(\C#N)c2ccccc2)cc1 | ? | 17% | -26% | 3% | -10% | ?
O=C(CSc1nnc(-c2cccnc2)o1)Nc1cccc(Cl)c1 | . | 45µM* | -8% | 29% | 4% | -8%
COc1ccc([N+](=O)[O-])cc1C(=O)NCCOc1ccc(Cl)cc1 | . | -49% | -22% | 38% | 1% | -15%
CC1(C)C(OC(=O)CCC(=O)O)CC[C@]2(C)C1CC[C@@]1(C)C2C(=O)C=C2[C@@H]3C[C@@](C)(C(=O)O)CC[C@]3(C)CCC21C (stereo partly drawn) | . | 1%[2.33 µM] | . | . | -5% | .
O=C(COC(=O)c1ccc(Cl)s1)c1cc2ccccc2o1 | . | -32%[12.7 µM] | 12% | 84% | -10% | 25%
O=C(CCc1nnc2ccc(NCc3ccco3)nn12)N1CCN(c2ccccc2)CC1 | . | -16% | 50µM* | -23% | 3% | 40µM*
Cc1ccc2oc(=O)cc(CN3CCN(Cc4ccccc4)CC3)c2c1 | . | 50µM* | -2% | 18% | 2% | -19%
COc1ccc(-c2noc(-c3ccc(NC(C)c4ccccc4)c([N+](=O)[O-])c3)n2)cc1OC (stereo not drawn) | . | ? | -26% | 25% | . | -31%
Oc1ccc(Cl)c2cccnc12 | . | 24%[59 µM] | . | 9% | 28% | 18µM*
CC(C)NC(=O)c1ccc2c(c1)N(CC(=O)N1CCCCC1)C(=O)C(C)(C)O2 | . | -1% | 2% | 8% | 9% | -5%
C/C(=N\Nc1nc(C)cc(-c2ccccc2)n1)c1ccc(C)o1 | -3% | 15% | ? | 18% | 1% | -26%
Cc1cc(=O)[nH]c(N/N=C/c2ccccc2Cl)n1 | . | 40µM* | -2% | 15% | -7% | 79µM*
COc1ccc(/C=C(/C#N)C(=O)Nc2cccc(C)c2C)cc1C(=O)O | 6% | -3%[12.7 µM] | 4% | 10% | 16% | -1%
O=C1NC(=O)/C(=C/c2ccc(N3CCOCC3)o2)N1 | 16% | . | -3% | 15% | 32µM* | -10%
CCC1CCCCN1CCCNC(=O)c1cc2c(=O)oc3ccc(C)cc3c2s1 (stereo not drawn) | . | 7%[0.0925 µM] | -18% | 11% | -3% | -19%
CC1(C)N(O)CC(c2cccs2)=[N+]1[O-] | . | -36%[12.7 µM] | 50µM* | -23% | 7% | 28µM*
Cc1c(NC(=O)Nc2cc(Cl)ccc2Cl)c(=O)n(-c2ccccc2)n1C | . | ? | -2% | 23% | 16% | -14%
CN(C)CCN(C(=O)c1ccc(N2C(=O)CCC2=O)cc1)c1nc2cc3c(cc2s1)OCCO3 | . | 32µM* | ? | . | -13% | .
SMILES | L3MBTL1 block | G9a block | BAZ2B inh | HP1b binding inh | Sfp PPTase inh | JMJD2A Tudor inh
COc1ccccc1NC(=O)Nc1nc(CC(=O)Nc2cccc(F)c2)cs1 | 0% | 40µM* | -35% | 3% | . | -34%
COc1ccc(CC(=O)OC(C)C(=O)NC2CCCCC2C)cc1 (stereo not drawn) | 6% | -33% | 10% | 40% | . | 4%
COc1cc(/C=C2\SC(=O)N(c3cccc(Cl)c3)C2=O)cc([N+](=O)[O-])c1O | -17% | . | 8.9µM* | ? | -8% | 4µM*
O=C(O)C1Cc2ccccc2CN1C(=O)COc1ccc(Cl)cc1Cl (stereo not drawn) | . | 25µM* | -31% | 12% | 15% | -17%
O=C(O)CNC(=O)CC1S/C(=N/N=C2\CSC(=O)N2)NC1=O (stereo not drawn) | . | -27% | 6.3µM* | 58% | 4µM* | 7.1µM*
S=c1[nH]nc(-c2c[nH]c3ccccc23)o1 | . | ? | -15% | 55% | -14% | ?
Nc1cc(S(=O)(=O)N2CCOCC2)ccc1N1CCCCC1 | -5% | . | . | ? | . | ?
CCOC(=O)c1c(=O)n(O)c2ccc(OC)cc2[n+]1[O-] | . | 50µM* | ? | 3% | 2% | 50µM*
O=[N+]([O-])c1ccc(-c2nnc(S)n2-c2ccccc2)cc1 | -1% | . | 0% | . | 16% | .
O=C(O)C/C(=C\c1ccc(N2CCOCC2)c([N+](=O)[O-])c1)c1nc2ccccc2s1 | -8% | ? | 50µM* | -6% | -9% | -9%[11.4 µM]
O=C(CN1CCN(C(=O)c2ccco2)CC1)Nc1ccc2c(c1)OCCO2 | -1% | 50µM* | -27% | 26% | 5% | -3%
COc1cc(CNn2nnnc2N)cc(Br)c1OCC(=O)NC(C)(C)C | 0% | 21% | 5% | 5% | 9% | -16%
O=C1c2ccccc2C(=O)c2c1ccc(C(=O)N1CCCCC1)c2NCCO | -5% | 18%[59 µM] | -5% | -23% | 13% | -19%
O=C(c1cc(S(=O)(=O)Nc2ccccc2F)c(Cl)cc1Cl)N1CCN(CCO)CC1 | . | ? | 0% | 26% | 10% | -8%
